The results in this text go back to PubChem BioAssay AID1851 (National Center for Advancing Translational Sciences (NCATS), 2009).

In all, about 16,000 compounds went through this assay and about 5,700 (36%) were called active. About 24% were inconclusive and are not listed. Calls follow the shape of the dose curve; as a rule, active = well fitted curve in the direction sought with a large enough effect; inconclusive = small, poorly fitted or top-dose-only effect, or effect the other way; inactive = no such curve, though single readings can be large or run the other way. The list shows a part of the results.
% is scaled to controls: 0 for no effect and ±100 for the full control effect.

Cytochrome P450 1A2 (Homo sapiens), sequence (P05177 whole entry, looked up): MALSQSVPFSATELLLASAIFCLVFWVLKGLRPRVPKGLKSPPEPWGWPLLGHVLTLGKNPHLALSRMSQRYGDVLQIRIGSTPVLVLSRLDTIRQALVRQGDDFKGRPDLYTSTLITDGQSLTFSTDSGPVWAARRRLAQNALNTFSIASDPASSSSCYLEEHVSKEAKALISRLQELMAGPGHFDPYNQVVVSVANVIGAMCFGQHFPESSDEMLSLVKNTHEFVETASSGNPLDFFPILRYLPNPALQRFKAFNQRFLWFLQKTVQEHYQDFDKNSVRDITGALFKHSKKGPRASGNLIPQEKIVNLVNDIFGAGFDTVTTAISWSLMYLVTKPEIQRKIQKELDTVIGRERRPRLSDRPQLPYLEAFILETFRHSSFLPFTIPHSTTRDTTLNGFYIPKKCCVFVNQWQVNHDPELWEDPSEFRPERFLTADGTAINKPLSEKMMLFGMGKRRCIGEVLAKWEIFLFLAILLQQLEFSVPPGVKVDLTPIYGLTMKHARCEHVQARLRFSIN

The assay concerns the target Cytochrome P450 1A2 (Homo sapiens) (UniProt P05177). Description: Cytochrome panel assay with activity outcomes. To be noted: recombinant CYP, pro-luciferin dealkylation, luminescence, p450-cyp1a2; series mostly up to 57.1 µM; activity, negative = inhibition: at the top concentration.
Turning to `CNC(=O)c1c(I)c(C(=O)NCC(=O)Nc2c(I)c(C(=O)O)c(I)c(C(=O)NCCO)c2I)c(I)c(N(C)C(C)=O)c1I`, the activity, negative = inhibition is -10% [at 25.6 µM] (inactive). For the compound `c1ccc(-c2nc(N3CCCCCC3)nc(-n3ccnc3)n2)cc1`, the half-maximal activity concentration (AC50) is 1.26 µM (active). `O=C(Cn1nnc(-c2ccccc2)n1)OCc1ccccc1`: the AC50 was 1.78 µM (active). As to `CO[C@@H]1COC(=O)[C@H](C)NC(=O)C/C=C\[C@@H](C)[C@@H](NS(=O)(=O)c2ccc(C)cc2)COC(=O)C/C=C\[C@@H]1C`, the activity, negative = inhibition was -6.59% [at 11.4 µM] (inactive). Take `c1ccc(Cc2nnc(Sc3ccccc3)c3ccccc23)cc1`: the concentration at half-maximal activity (AC50) was 17.8 µM (active). Consider `CC(C)NC[C@H](O)COc1cccc2ccccc12`, for which the AC50 is 0.2 µM (active). Consider `Cc1ccc(C)c(NC(=O)Cn2nnc(C(=O)Nc3c(C)cccc3C)c2N)c1`, for which the “activity, negative = inhibition” value is -4.32% (inactive). For `C[C@]12CC[C@H]3c4ccc(OC[C@H]5CO5)cc4CC[C@H]3[C@H]1CC[C@@H]2O`, the activity, negative = inhibition is -8.48% [at 11.4 µM] (inactive). As to `Nc1nc(Cl)nc2c1ncn2[C@@H]1O[C@@H](COP(=O)(O)OP(=O)(O)OP(=O)(O)O)[C@@H](O)[C@H]1O`, the AC50 entry is “inactive”. Consider `Cc1cccc(C(=O)Nc2nnc(-c3ccc(C(C)(C)C)cc3)s2)c1`, for which the “activity, negative = inhibition” value was -14.1% (inactive).

For the compound `CCN(CC)S(=O)(=O)c1ccc(OC)c(NC(=O)c2cc([N+](=O)[O-])ccc2Cl)c1`, the “activity, negative = inhibition” value is -1.84% (inactive). By AC50 is commonly meant the midpoint of the concentration-response curve, whichever way the signal moves. With `CCCN1CCC(=NNC(=O)c2ccc(Br)o2)CC1`, the AC50 is 8.91 µM (active). Turning to `CCOC(=O)C1C(=O)C=C(c2ccc(C)cc2)CC1c1ccco1` (stereo not drawn), the AC50 is 4.47 µM (active).

Consider `CCOC(=O)Cc1cc(=O)n2[nH]c(C)c(C#N)c2n1`, for which the “activity, negative = inhibition” value is -13% (inactive).

Regarding `Cc1noc(C)c1C(=O)N1CCC[C@@]2(CCN(Cc3cc(C(F)(F)F)cc(C(F)(F)F)c3)C2)C1`, the “activity, negative = inhibition” value was 16.9% (inactive). As to `O=C(/C=C\c1ccccc1)c1ccccc1O`, the activity, negative = inhibition is -10.2% [at 11.4 µM] (inactive). In the case of `CC1CCN(c2ccccc2NC(=S)NC(=O)c2cccs2)CC1`, the AC50 was 7.08 µM (active). For `CC(=O)NNC(=O)CCC(=O)Nc1ccccc1`, the “activity, negative = inhibition” value is -3.3% (inactive). On to `CC(=O)N1CCC2(CC1)CCN(c1ccc(-c3ccccc3)cc1)CC2`, for which the AC50 is 10 µM (active). Consider `CCc1cc2c(nc1CC)CCN(CC/C(C)=N/O[C@@H](C)c1cc(-c3c(C)cc(C)cc3C)no1)C2`, for which the activity, negative = inhibition was -8.6% [at 11.4 µM] (inactive). On to `COc1ccccc1NC(=O)c1cnc2n(c1=O)CCS2`, for which the AC50 is 2.24 µM (active). In the case of `c1cncc(-c2nc(N3CCNCC3)c3ccccc3n2)c1`, the half-maximal activity concentration (AC50) is 2.51 µM (active). Take `Cc1ccc(C(=O)Cn2nnc3c(sc4nc5c(c(-c6ccccc6)c43)CCC5)c2=O)cc1`: the “activity, negative = inhibition” value is -16.3% (inactive). In the case of `Cc1ccc(S(=O)(=O)n2ccc(-c3cccc(OCc4c(F)cccc4Cl)c3)n2)cc1`, the “activity, negative = inhibition” value was -3.21% (inactive).

Regarding `COc1ccc(COc2ccsc2C(=O)Nc2ccc(Cl)c(Cl)c2)cc1`, the AC50 is 3.16 µM (active). The same measure, in the same setting: the figure for `COCCn1c(=O)c(-c2ccc(Cl)cc2)nc2cnc(Oc3ccccc3)nc21` is 0.794 µM (active). For the compound `C=C(C)[C@@H]1CC=C(C(=O)O)CC1`, the “activity, negative = inhibition” value is -6.61% (inactive).

For `O=C1CSc2ccc(C(=O)NCCC3=CCCCC3)cc2N1`, the half-maximal activity concentration (AC50) is 3.16 µM (active).

For `COc1cc(C(=O)N2CCC(NC(=O)C(Cc3ccc(C(C)C)cc3)NC(C)=O)CC2)cc(OC)c1OC` (stereo not drawn), the “activity, negative = inhibition” value is -25.5% (inactive).

Take `Cc1cccc2c1OCC/C2=N\NC(=O)COc1ccccc1Cl`: the AC50 was 0.891 µM (active). For `c1ccc(Nc2ncncc2-c2ccoc2)cc1`, the AC50 was 1 µM (active). For `COc1ccccc1-c1nccc(NCc2cccnc2)n1`, the AC50 was 0.2 µM (active). For the compound `c1cncc(-c2ccc3ncnc(NCCN4CCOCC4)c3c2)c1`, the AC50 is 1 µM (active). With `Cc1c(OCC(F)(F)F)ccnc1CSc1nc2ccccc2[nH]1`, the AC50 is 3.55 µM (active). Consider `O=c1cc(CN2CCN(c3ccc(F)cc3)CC2)c2cc3c(cc2o1)CCCC3`, for which the “activity, negative = inhibition” value was -25.7% (inactive). Consider `CCN(CC)C(=O)C1CC(=O)N(c2ccc(OC)cc2)C1c1ccc(OC)cc1` (stereo not drawn), for which the “activity, negative = inhibition” value was -0.516% (inactive). As for `CCOC(=O)CSc1n[nH]c(NC(=O)c2cccc(C(F)(F)F)c2)n1`, the AC50 is 3.16 µM (active). With `CCCS(=O)(=O)N1CCCC(C(=O)NCCCN2CCN(c3ccccc3F)CC2)C1` (stereo not drawn), the “activity, negative = inhibition” value was 18.4% (inactive). As for `O=C(O)[C@H](Cc1cc(I)c(O)c(I)c1)C1CCCCC1`, the “activity, negative = inhibition” value was -8.77% [at 2.29 µM] (inactive).

As for `Cc1ccc(-n2nnnc2-c2cnc3ccc(Cl)cc3c2-c2ccccc2)cc1`, the “activity, negative = inhibition” value is -12.6% (inactive). On to `CCOC(=O)Cn1c(=O)oc2cc(S(=O)(=O)NCCc3ccc(OCC)c(OCC)c3)ccc21`, for which the AC50 was 12.6 µM (active). For the compound `O=C(O)C12CC3(C(=O)O)CC(C(=O)O)(CC(C(=O)O)(C1)C3=O)C2=O`, the activity, negative = inhibition was -4.32% [at 2.29 µM] (inactive). On to `COc1ccc(-c2c(C)oc3c(CN4CCN(CCO)CC4)c(O)ccc3c2=O)cc1OC`, for which the “activity, negative = inhibition” value was -11.4% (inactive). `CCOC(=O)N1CCN(S(=O)(=O)c2ccc3[nH]cc(C(=O)O)c(=O)c3c2)CC1`: the “activity, negative = inhibition” value was -32.5% (inactive). With `Cc1ccc(S(=O)(=O)NC(=O)Nc2ncn[nH]2)cc1`, the activity, negative = inhibition was -21.4% [at 2.29 µM] (inactive).

`c1ccc(C2=NN[C@@H]3c4ccccc4-c4ccccc4N3C2)cc1`: the AC50 is 0.2 µM (active). For `COc1ccccc1CNc1ccnc(-c2ccc(C(=O)N(C)C)cc2)n1`, the AC50 is 12.6 µM (active). Take `S=C(S)NCCN1CCNCC1`: the activity, negative = inhibition is -7.09% [at 11.4 µM] (inactive).

In the case of `O=C(O)CCC(=O)N1CCN(c2ccccn2)CC1`, the “activity, negative = inhibition” value is 15.9% (inactive). As for `c1ccc2c(CN3CCN(Cc4c[nH]c5ccccc45)CC3)c[nH]c2c1`, the activity, negative = inhibition is -18.1% [at 2.29 µM] (inactive). In the case of `Cn1c(=O)c2[nH]c(/N=N\N3CCN(CCO)CC3)nc2n(C)c1=O`, the activity, negative = inhibition is -14.7% [at 2.29 µM] (inactive). As for `COC(=O)c1[nH]c2cc(OC)ccc2c1NC(=O)c1ccc2c(c1)OCO2`, the AC50 was 2.51 µM (active). As for `COCCNC(=O)CCn1nc(-c2ccc(Cl)cc2)ccc1=O`, the “activity, negative = inhibition” value is -23.7% (inactive).

In the case of `CC[C@]1(O)C[C@@H]2CN(CCc3c([nH]c4ccccc34)[C@](C(=O)OC)(c3cc4c(cc3OC)N(C=O)[C@H]3[C@@](O)(C(=O)OC)[C@H](C(=O)OC)[C@@]5(CC)C=CCN6CC[C@]43[C@H]65)C2)C1`, the “activity, negative = inhibition” value was -4.94% (inactive). For `CC(C)(C)OC(=O)[C@H]([C@@H]1N[C@@H](C(=O)O)C(C)(C)S1)N1C(=O)c2ccccc2C1=O`, the “activity, negative = inhibition” value was -1.41% [at 2.29 µM] (inactive).

Take `CCN1C(=O)[C@H]2[C@H]3[C@H](O)[C@H](O)C/C(=N/O[C@@H](C)c4cn([C@H]5COC[C@H]5O)nn4)[C@@H]3CC[C@@H]2C1=O`: the activity, negative = inhibition was -9.43% [at 11.4 µM] (inactive). Regarding `CCN1CCN(C(=O)CCc2nc3ccccc3c(=O)[nH]2)CC1`, the “activity, negative = inhibition” value was -11.1% (inactive). `Cc1nc2c(n1C1CCCCC1)C(=O)c1ccccc1C2=O`: the AC50 was 6.31 µM (active). `CCNc1ncc2nc(-c3cn(C)c4ccccc34)c(=O)n(CCC#N)c2n1`: the AC50 is 5.01 µM (active). Regarding `O=C(CN(c1ccccc1)S(=O)(=O)c1ccccc1)NCCSCc1ccco1`, the “activity, negative = inhibition” value was -14.5% (inactive).

Take `N#Cc1ccccc1-c1cncnc1NCc1cccnc1`: the AC50 is 0.0631 µM (active). Take `Cc1ccc(/C(N)=N/OC(=O)Cc2cccs2)cc1`: the AC50 is 15.8 µM (active). Take `O=C(NCCN1CCN(C(=O)C(c2ccccc2)c2ccccc2)CC1)C(=O)Nc1ccccc1`: the “activity, negative = inhibition” value was -23% (inactive).
